From PubChem BioAssay (Tox21)
Results filed as inconclusive are left out. Values without a mark were called inactive. Active and inactive are the calls of the source. The call rests on the fitted dose curve; in most records, active means well fitted activation curve with a large enough effect in the repeat runs; inconclusive means weak or mixed curves; inactive means flat fitted curve, though single readings scatter.
On the % scale 0 is the no-effect control and ±100 the full control effect; potency means the concentration at half of the fitted maximal effect.

Test: A CellTox Green Cytotoxicity Assay to monitor cytotoxicity in HepG2 cells - 24 hour (AID 1224878); further: nearly all actives have a fitted effect of over 45% in size
Details: CellTox Green fluorescence; series mostly up to 76.8 µM; cytotoxicity: at the top concentration
Source text: National Center for Advancing Translational Sciences [NCATS]
NIH Chemical Genomics Center [NCGC]
U.S. Environmental Protection Agency [EPA]
National Institutes of Environmental Health Sciences [NIEHS]
National Toxicology Program [NTP]
Cell-based models are critical for drug discovery. Determining the natural cytotoxic effects resulting from test compounds is an essential research activity. A CellTox Green Cytotoxicity Assay to monitor cytotoxicity in real time of continues cell culture during 40 hours of the compound treatment was used to screen Tox21 10K library compounds in HepG2 cells. CellTox Green Cytotoxicity Assay is a nonlytic, homogeneous, biofluorescent method to measure cytotoxicity in cell culture after experimental manipulation. The assay system uses a proprietary asymmetric cyanine dye that is excluded from viable cells but preferentially stains the dead cell's DNA. […] Viable cells produce no appreciable increases in fluorescence. Therefore, the fluorescence signal produced by the binding interaction with dead cell DNA is proportional to cytotoxicity.
The mixture of HepG2 cell suspension and reagents were dispensed at 600cells/6 ul/well in 1536-well tissue culture treated black solid bottom plates using a Multidrop dispenser. After the assay plates were incubated at a 37 C/5% CO2 incubator for 5 hours, 23 nL of compounds dissolved in DMSO, positive and negative controls was transferred to the assay plate by a pintool work station. The plates were incubated at 37 C for 40 hours. The fluorescence intensity were measured at 0h, 8h, 16h, 24h, 32h and 40h time points using ViewLux plate reader during compound treatment.
For `ClSC(Cl)(Cl)Cl`, the “cytotoxicity” value was 4.99%. For `N#CC(C#N)=NNc1cccc(Cl)c1`, the Potency was 24.5 µM (active). For `CCn1cc[n+](C)c1` (tested in a mixture with another compound), the “cytotoxicity” value was -0.521%. For `CCC[CH2][Sn]([CH2]CCC)([CH2]CCC)[CH2]CCC`, the Potency was 13.8 µM (active). For `CCOP(=S)(OCC)Oc1cc(C)nc(N(CC)CC)n1`, the “cytotoxicity” value was -4.44%. In the case of `CCN(CC)CCN1C(=O)CN=C(c2ccccc2F)c2cc(Cl)ccc21`, the “cytotoxicity” value is reported as -1.41% [at 35.3 µM]. For `c1csc(-c2ccc(-c3cccs3)s2)c1`, the “cytotoxicity” value was -11.8%. In the case of `[Cl-].[Cl-].[Cl-].[Yb+3]`, the “cytotoxicity” value is reported as -14.7%. With `O=S1(=O)OCC2C(CO1)C1(Cl)C(Cl)=C(Cl)C2(Cl)C1(Cl)Cl` (stereo not given) the “cytotoxicity” value was 23.5%. In the case of `CC(C)NCC(O)c1ccccc1Cl` (stereo not given), the “cytotoxicity” value is reported as 4.87% [at 35.3 µM]. For `C[C@]12CC[C@H]3[C@@H](CCC4=CC(=O)CC[C@@H]43)[C@@H]1CC[C@@H]2OC(=O)CCc1ccco1`, the “cytotoxicity” value was -0.552% [at 35.3 µM]. With `CC[N+]1(CC)CCC(OC(=O)C(O)(c2ccccc2)c2ccccc2)C1` (stereo not given) the “cytotoxicity” value was -16.9% [at 35.3 µM]. In the case of `O.O.O.O.O.O.O=S(=O)([O-])[O-].[Ni+2]`, the “cytotoxicity” value is reported as -20.6% [at 35.3 µM]. For `CCC(C)c1cccc(C(C)CC)c1O` (stereo not given), the Potency was 19.5 µM (active). With `[Cl-].[Cl-].[Sn+2]` the “cytotoxicity” value was 0.0491%. In the case of `CNC(=O)CSP(=O)(OC)OC`, the “cytotoxicity” value is reported as -0.989%. For `O.O.O.O=C([O-])[C@H]([O-])[C@@H]([O-])C(=O)[O-].O=C([O-])[C@H]([O-])[C@@H]([O-])C(=O)[O-].[K+].[K+].[Sb+3].[Sb+3]`, the “cytotoxicity” value was 6.89%. In the case of `O=C(Nc1ccc(F)cc1F)c1cccnc1Oc1cccc(C(F)(F)F)c1`, the “cytotoxicity” value is reported as 9.42%. In the case of `O=[N+]([O-])c1ccc(Cl)c(Cl)c1Cl`, the “cytotoxicity” value is reported as 10.7%. With `CNC(C)(C)Cc1ccccc1` the “cytotoxicity” value was 0.871% [at 35.3 µM]. For `CCCCn1cc[n+](C)c1` (tested in a mixture with another compound), the “cytotoxicity” value was -0.157%. With `O=[N+]([O-])c1ccccc1-c1ccccc1` the “cytotoxicity” value was 4.27%. In the case of `CSC1=N[C@@](C)(c2ccccc2)C(=O)N1Nc1ccccc1`, the “cytotoxicity” value is reported as -0.495%. With `CSC(=O)c1c(C(F)F)nc(C(F)(F)F)c(C(=O)SC)c1CC(C)C` the “cytotoxicity” value was 3.53%. In the case of `O=C(O)CCCCCCNC1c2ccccc2CCc2ccccc21`, the “cytotoxicity” value is reported as 0.27% [at 35.3 µM]. For `CC1CCCC1`, the “cytotoxicity” value was -10.5%. With `CSC(C)(C)/C=N/O` the “cytotoxicity” value was -0.385%. In the case of `Clc1ccc(C2(Cn3cncn3)OCCO2)c(Cl)c1`, the “cytotoxicity” value is reported as -3.73%. With `Nc1nc(N)nc(Cl)n1` the “cytotoxicity” value was 5.04%. In the case of `S=C=Nc1ccccc1`, the “cytotoxicity” value is reported as 0.195%. With `O=S(=O)(O)F` the “cytotoxicity” value was -3.83%. With `CC(C)=CCN1CC[C@@]2(C)c3cc(O)ccc3C[C@@H]1[C@@H]2C` the “cytotoxicity” value was 4.41%. In the case of `CN(C)CCc1c[nH]c2ccccc12`, the “cytotoxicity” value is reported as -4.98%. In the case of `CCOP(=O)(OCC)Oc1cc(C)nc(C(C)C)n1`, the “cytotoxicity” value is reported as -3.6%. In the case of `O=c1[nH]c2cc(Cl)ccc2n1C1CCNCC1`, the “cytotoxicity” value is reported as -10.5% [at 35.3 µM]. In the case of `ClC1=C(Cl)[C@]2(Cl)[C@H]3[C@H]([C@@H]4C=C[C@H]3C4)[C@@]1(Cl)C2(Cl)Cl`, the Potency is reported as 54.9 µM (active). For `COc1nc(C)nc(NC(=O)NS(=O)(=O)c2ccccc2Cl)n1`, the “cytotoxicity” value was -1.89%. For `CC(=O)O.CC(=O)O.CC(=O)O.CC(=O)O.CC(=O)O.CC(=O)O.CC(=O)O.O.O.[Cr].[Cr].[Cr]`, the “cytotoxicity” value was 3.03%. For `CSSC`, the “cytotoxicity” value was -10.5%. With `CC(C)(C)c1ccc(OP(=O)(Oc2ccccc2)Oc2ccccc2)cc1` the “cytotoxicity” value was 0.0823%.
